RBX1-CUL1 inh = human ROC1-CUL1 E3 ligase inhibition | P62877+Q13616 | inhibition, % at 10 µM | in vitro K48 di-Ub FRET, acceptor:donor ratio, 45 min | AID 1347404 | hit rate 0.6% among 140,000; in the data active = inhibition above about 25%
Target sequence (P62877 whole entry, looked up): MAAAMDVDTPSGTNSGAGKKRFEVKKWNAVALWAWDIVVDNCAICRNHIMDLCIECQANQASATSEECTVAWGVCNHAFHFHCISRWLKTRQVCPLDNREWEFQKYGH
Target sequence (Q13616 whole entry, looked up): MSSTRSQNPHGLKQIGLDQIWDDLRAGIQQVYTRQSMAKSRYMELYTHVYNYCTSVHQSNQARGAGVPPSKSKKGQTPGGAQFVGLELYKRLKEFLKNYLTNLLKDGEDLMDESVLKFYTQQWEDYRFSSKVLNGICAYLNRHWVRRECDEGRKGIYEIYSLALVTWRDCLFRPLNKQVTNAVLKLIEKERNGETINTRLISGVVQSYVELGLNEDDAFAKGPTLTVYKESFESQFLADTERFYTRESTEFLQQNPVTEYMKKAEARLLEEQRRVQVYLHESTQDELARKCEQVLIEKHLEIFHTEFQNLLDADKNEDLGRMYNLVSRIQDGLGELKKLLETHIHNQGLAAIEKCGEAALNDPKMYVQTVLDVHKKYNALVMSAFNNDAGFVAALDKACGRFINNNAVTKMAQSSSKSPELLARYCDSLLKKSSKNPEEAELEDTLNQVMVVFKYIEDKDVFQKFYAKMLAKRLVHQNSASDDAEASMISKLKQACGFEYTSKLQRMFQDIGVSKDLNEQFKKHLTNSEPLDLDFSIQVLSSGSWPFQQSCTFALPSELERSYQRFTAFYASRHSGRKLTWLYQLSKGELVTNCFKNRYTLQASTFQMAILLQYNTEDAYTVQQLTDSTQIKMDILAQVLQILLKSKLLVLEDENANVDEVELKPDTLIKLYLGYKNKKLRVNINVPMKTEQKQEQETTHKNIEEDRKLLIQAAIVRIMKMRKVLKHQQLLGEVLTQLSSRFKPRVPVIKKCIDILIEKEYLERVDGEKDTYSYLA
* marks the source's active call; other numbers are inactive results. This is one part of a sample in which hits are shown more often than they occur.

SMILES	RBX1-CUL1 inh
Cc1nc2ncc3c(=O)n(CC4CCCO4)ccc3n2n1 (configuration not stated)	6.7
CC(=O)CSc1nc2scc(-c3ccc(C)o3)c2c(=O)n1-c1ccccc1	-5.2
O=C1NN(c2ccccc2)C(=O)/C1=C/c1cn(CCCOc2ccc(Cl)cc2)c2ccccc12	-3.3
Cc1ccn2c3c(c(C(=O)OC(C)C)c2c1)C(=O)c1ccccc1C3=O	5.5
O=c1c2ccccc2nnn1Cc1ccccc1	-6.5
CC(C)NS(=O)(=O)c1cccnc1Cl	-12.4
COc1ccc(C(C2C(=O)C=C(C)OC2=O)C2C(=O)C=C(C)OC2=O)cc1 (configuration not stated)	0.2
Cc1ccc(CN2C[C@H]3OC(=O)N(C4CCCC4)[C@H]3C2)cc1C	-3.8
COc1cc(OC)c(/C=N/Nc2nncc(-c3ccccc3)n2)c(OC)c1	-2.6
O=C(c1cccs1)N1CCN(S(=O)(=O)c2cccs2)CC1	1.1
CCOc1ccccc1NC(=O)CN(Cc1ccc(Cl)cc1)S(=O)(=O)c1ccccc1	-4.9
CC(=O)Nc1nnc(SCc2ccccc2Cl)s1	3.4
Cc1[nH]n(-c2ccccc2)c(=O)c1C(C[N+](=O)[O-])c1ccc(Cl)cc1 (configuration not stated)	1.8
CNc1ncc(-c2nc(-c3c(C)ncc4c3CCN(CC3CC3)C4)no2)cn1	1.7
O=C(COc1cccc2ccccc12)Nc1ccc(Cl)cc1C(=O)O	25.4*
COc1ccc(C2C3=C(N=c4s/c(=C/c5ccc(C(=O)O)cc5)c(=O)n42)c2ccccc2CC3)cc1 (configuration not stated)	75.7*
Clc1ccc(-c2ccncn2)cc1Cl	6.9
OCCN(Cc1ccccc1)Cc1nc(-c2ccc(C(F)(F)F)cc2)no1	3.0
Cc1ccccc1COc1ccc(Cl)cc1/C=C1\C(=O)NN(c2ccccc2)C1=O	8.8
CC1(C)CC2CC(C)(CN2C(=O)CCC2(Cc3ccc4ccccc4c3)CCC(=O)N2)C1 (configuration not stated)	12.3
COc1ccc(CN2Cc3cc(C)ccc3OC(c3ccsc3)C2)c(OC)c1OC (configuration not stated)	8.0
NC(=O)c1c(NC(=O)c2cc(-c3ccccc3)nc3ccccc23)sc2c1CCCCCC2	5.6
CCCCN1C(=O)C(=C/C=C/c2ccco2)C(=O)N(CCCC)C1=S	31.2*
O=C(CCn1cnnn1)N1CCCC(CCc2ccccc2F)C1 (configuration not stated)	10.5
Cc1c(-c2ccc(O)c(O)c2)oc2ccccc2c1=O	92.8*
SMILES	RBX1-CUL1 inh
O=C1NC(=Nc2cccc(C(F)(F)F)c2)S/C1=C\c1cc(O)c(O)c(Br)c1	30.4*
O=C1C=C(N2CCCCC2)c2ccccc2C1=O	79.5*
COc1ccc(Cn2c(C(=O)O)c(CNC3CCCC3)c3ccc(C)cc32)cc1	-1.8
O=C(/C=C/c1ccco1)CC1(O)C(=O)N(Cc2ccccc2Cl)c2ccccc21 (configuration not stated)	5.2
CC(Oc1ccc(Cl)cc1Cl)C(=O)Nc1ccc2nc(SCc3ccccc3)sc2c1 (configuration not stated)	1.5
Cc1ccc(-c2[nH]nc3c2C(c2ccc(C(F)(F)F)cc2)C(C#N)C(=N)O3)cc1 (configuration not stated)	5.0
Cc1cccc(OCCCOc2ccccc2/C=C2\C(=O)NN(c3ccccc3)C2=O)c1	32.2*
O=C(NC1CCCCC1)c1ccc(CSc2nc3cccnc3n2Cc2ccccc2)cc1	4.4
O=C(O)C1=NN(c2ccccc2)C(=O)/C1=C\c1ccc(Cl)cc1Cl	40.3*
c1coc(-c2nn3c(Cn4nnc5ccccc54)nnc3s2)c1	-3.0
O=[N+]([O-])c1ccc2nc(-c3ccc(Br)cc3)cn2c1	5.4
Cc1ccc2nc(/C(C#N)=C/c3coc4ccccc4c3=O)[nH]c2c1	25.9*
COc1cc2c(cc1OC)/C(=C/CC1(C)C(=O)CCC1=O)CCS2	13.2
O=C1C(Cl)=C(Cl)C(=O)C(CCNc2ncccn2)=C1Cl	97.9*
O=C(Nc1cc2nn(-c3ccccc3)nc2cc1Cl)c1ccccc1Br	11.2
O=C(Nc1ccc2nc(SCC(=O)N3CCOCC3)sc2c1)c1cccc(F)c1	4.5
CC(=O)N1CCCc2cc(S(=O)(=O)N3CCCC(C(=O)Nc4ccc(F)cc4F)C3)ccc21 (configuration not stated)	4.1
CCOc1cc(/C=C2\C(=O)NC(=S)N(c3ccc(Br)cc3)C2=O)cc(Br)c1O	7.2
Cc1noc(/C=C/c2cccs2)c1S(=O)(=O)N1CCC(C(=O)NCc2ccc(Cl)cc2)CC1	3.5
Cc1cnc(NC(=O)CSc2nnc(C)n2N)s1	1.1
CC(C)c1cc(N)cc(C(=O)O)c1O	2.5
Cc1cc(F)ccc1NC(=O)CCS(=O)(=O)c1cc2c3c(c1)CCN3C(=O)CC2	-7.1
CC(=O)Oc1ccc(OC(C)=O)c2c1C(=O)C=CC2=O	99.4*
O=S(=O)(c1ccc(-c2csc(=Nc3ccccc3)n2CC2CCCO2)cc1)N1CCCCC1 (configuration not stated)	4.5
CCOC(=O)C1=C(C)N=c2s/c(=C\c3cc(OC)ccc3OC)c(=O)n2C1c1ccc(OC)cc1 (configuration not stated)	3.5
SMILES	RBX1-CUL1 inh
O=C1NC(=O)N(c2ccc(Cl)cc2)C(=O)/C1=C\c1c2ccccc2cc2ccccc12	5.5
CCOc1ccc(S(=O)(=O)Nc2cc(SCC(=O)O)c(O)c3ccccc23)cc1	43.5*
COC(=O)c1cc(Br)ccc1Cl	4.1
CCCCCCOc1ccc(/C(CCCCC/C(=N\O)c2ccc(OCCCCCC)cc2)=N\O)cc1	-2.9
COc1ccc(CNC(=O)Cn2cc([N+](=O)[O-])cn2)cc1	3.1
O=C1c2ccccc2C(=O)C1C(c1ccc(F)cc1)c1ccc(F)cc1	12.8
CN(C(=O)CC1Sc2ccccc2NC1=O)c1ccc(Cl)cc1 (configuration not stated)	-1.8
CC(C)CC(C)NC(=O)c1ccncc1 (configuration not stated)	-5.1
CCC1CCCCN1C(=O)Cn1c(=O)oc2cc(S(=O)(=O)N3CCCCC3)ccc21 (configuration not stated)	-3.9
Nc1nc(-c2cccc(Br)c2)cs1	5.1
Fc1ccc(-c2nnc3sc(/C=C/c4ccco4)nn23)cc1	94.8*
CCOC(=O)C1=C(C)N=c2s/c(=C\c3cc(Br)c(O)c(OC)c3)c(=O)n2C1c1ccc2c(c1)OCO2 (configuration not stated)	52.9*
COc1ccc(C(=O)N2CCN(c3ccccc3)CC2)cc1S(=O)(=O)N(C)C	1.0
COc1ccccc1-c1nnc2sc(/C=C/c3ccco3)nn12	19.7
Cc1ccc(NC(=O)CN2C(=O)c3ccc4c5c(ccc(c35)C2=O)CC4)cc1	37.8*
Cc1ccc2nc(/C(C#N)=C/c3ccccc3Cl)[nH]c2c1	-1.3
COc1cccc(C2CC(=O)Nc3cc(OC)c(OC)c(OC)c32)c1OC (configuration not stated)	12.1
O=c1/c(=C\c2ccc(F)cc2)sc2n1C(c1ccc(Cl)cc1Cl)C1=C(N=2)c2ccccc2CC1 (configuration not stated)	-5.1
CC(=O)Nc1ccc2c(c1)C1C=CCC1C(c1ccccc1F)N2 (configuration not stated)	-7.5
COc1cc(NC(=O)CSc2nc(-c3ccccc3)no2)cc(OC)c1	2.8
O=C1c2ccccc2-c2nc3ccc(Cl)cc3nc21	-1.5
Cc1ccc(-c2nnc(-c3ccccc3)nc2NCCCO)cc1	0.7
COc1ccc(OC)c(NC(=O)c2cccc(F)c2)c1	-2.9
CCC(Oc1ccccc1OC)C(N)=O (configuration not stated)	1.6
CCOc1ccc(NC(=O)c2cc(Cl)ccc2[N+](=O)[O-])cc1	-7.8
Cn1c(=O)c2c(ncn2Cc2ccc(C(C)(C)C)cc2)n(C)c1=O	-5.4
